# CRFBP-R2 agonist – agonists of human CRF-binding protein/CRF-R2 receptor complex. activation, % at 13.2 µM. HEK293 CRF-R2/CRF-BP, calcium dye fluorescence (FLIPR); percent of saturating CRF peptide response. 0.46% of 350,000 active;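 active means activation of at least 50%, plus an integration ratio under a set limit after plate pattern correction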;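 further: plate controls were neutral control wells without compound for no effect and CRF at EC100 for full effect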
# Myeloid diff MLP – compounds promoting myeloid differentiation | ER-HoxA9 myeloid progenitors, lysozyme-GFP differentiation, flow cytometry | calls only at 10 µM | 1% of 360,000 active | AID 624256;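 active means normalized GFP-positive differentiation at or above the plate's own cutoff, the solvent-only control mean plus 3 SD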;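 further: cells exposed to compound for four days before flow analysis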
# RTF Ca sens inh – cardiac RTF calcium desensitization; P19429+P45379; IANBD-labeled cardiac RTF, Ca2+ fluorescence; inhibition, % at 7.15 µM; 0.12% of 340,000 active;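 active means inhibition above the mean inhibition of all tested compounds plus 3 SD, cut at about 17% in these data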;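 further: assay run at fixed EC70 calcium of 1.6 mM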
# CRFBP-R2 block – antagonists of CRF-binding protein/CRF-R2 receptor complex; HEK293 CRF-R2/CRF-BP, CRF-induced calcium fluorescence; 0.59% of 350,000 active; inhibition, % at 11.8 µM;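 active means inhibition of the ligand-induced calcium signal above about 50% at the single tested concentration, limit read from the data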
# cardiac RTF act – cardiac RTF calcium sensitization; P19429+P45379; IANBD-labeled TnC RTF fluorescence at EC20 calcium; 0% EC20 calcium, 100% full calcium; activation, % at 7.2 µM; 0.24% of 340,000 active; AID 493008;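 active means activation above the mean over all tested compounds plus 3 SD, cut at about 30% in these data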;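 further: rise in fluorescence read as greater calcium sensitivity of cardiac thin filaments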
# * = called active by the depositor; i = inactive; nt = not tested or not shown; + = active, no number. This is a sample that favours compounds with a hit; in the whole collection about 2.2% have one here.
SMILES,CRFBP-R2 agonist,Myeloid diff MLP,RTF Ca sens inh,CRFBP-R2 block,cardiac RTF act
COc1ccc(OC)c(S(=O)(=O)N2CCN(c3ccccc3)CC2)c1,-1,i,1,14,-4
Cc1cc2ccccn2c1C(=S)NC(=O)c1ccccc1,-3,i,2,16,2
CCCNC(=O)Cn1c(=O)/c(=C\c2ccc(-c3cccc([N+](=O)[O-])c3)o2)s/c1=C\C(=O)C(C)(C)C,57*,+,-4,-121,1
CCN(CC)c1ccc2cc(C(N)=O)c(=N)oc2c1,258*,i,nt,-249,nt
CCCn1c(=NC(=O)c2ccncc2)c(C#N)cc2c(=O)n3cccc(C)c3nc21,-1,i,-1,5,-3
Cc1cc(NC(=O)COC(=O)C2CC(=O)N(c3ccc(Cl)cc3)C2)no1 (stereo not drawn),1,i,5,-2,-9
COc1ccc(-c2ccnc(SCC(=O)N3CCN(c4ccccc4)CC3)n2)cc1,-6,i,nt,61*,nt
COc1ccc(-c2nc3ccccn3c2Cl)cc1,-5,i,-5,-9,2
CSc1nsc(/C=C/Nc2ccc(F)cc2)c1C#N,2,+,-13,-27,15
Cc1cc(C)c2c(c1)/C(=N\N=c1\sc3ccccc3n1C)C(=O)N2,-2,+,8,-7,1
CCN(CC)c1ccc(/C=C/C(=O)C2C(=O)C=C(C)OC2=O)cc1 (stereo not drawn),377*,+,-122,-476,128*
O=C(COC(=O)c1cnc(Cl)c(Cl)c1)NCCC1=CCCCC1,5,i,3,86*,1
C[C@]12CCC3C(CC[C@H]4CC(O)CC[C@]34C)C1CC/C2=N/O (stereo partly drawn),1,i,-2,2,4
Cc1ccc(C(=O)NCCNC(=O)c2ccc(F)cc2)cn1,80*,i,-16,-53,-6
COc1ccc(C(=O)NCC(c2ccco2)N(C)C)cc1S(=O)(=O)NCc1ccc(Cl)cc1 (stereo not drawn),0,i,-9,-3,1
O=C(COc1ccc(S(=O)(=O)N2CCCCC2)cc1Cl)N1CCCC1,0,+,-6,3,6
CN1/C(=C\C=C(C#N)C#N)C(C)(C)c2ccccc21,84*,i,-7,-81,1
CCCCn1c(SCc2c(C)noc2C)nc2cc(S(N)(=O)=O)ccc21,0,i,-6,54*,0
CCCCN(C)C(=O)c1ccc2c(c1)S(=O)(=O)c1ccccc1C2=O,0,i,-4,-2,5
CC1CCCCN1c1cc(C#N)c(C#N)cc1[N+](=O)[O-] (stereo not drawn),0,i,7,13,5
COc1ccc2[nH]cc(/C=C/c3cc[n+](C)cc3)c2c1,7,+,-19,-2,12
CCCCNc1nc(CC)c2c(c1C#N)CCCC2,0,i,6,61*,-5
COc1cc(OC)c2c(-c3cccc(-c4cccc(C)c4)c3)cc(=O)oc2c1,9,+,3,1,4
COc1ccc(C(=O)NC(C)c2ccccc2)cc1Br (stereo not drawn),-1,+,-5,-9,-8
COc1cc2ncnc(NCc3ccccc3)c2cc1OC,3,i,-4,-21,-6
SMILES,CRFBP-R2 agonist,Myeloid diff MLP,RTF Ca sens inh,CRFBP-R2 block,cardiac RTF act
Cn1c(=O)cc(OCCCC(=O)NCCN2CCN(c3ccccc3F)CC2)c2ccccc21,0,i,-3,82*,7
C#CCOCCOCCOCCNc1nc(N2CCN(C(=O)[C@H]([C@@H](C)O)n3cc(CCCCN)nn3)CC2)nc(N2CCN(C(=O)[C@H](CCCCN)n3cc(CC(C)O)nn3)CC2)n1 (stereo partly drawn),-2,i,1,1,10
Cc1cc(C)n2nc(CC(=O)NNC(=O)c3ccccc3Cl)nc2n1,1,i,-7,103*,7
Cc1cc(/C=C2\SC(=S)NC2=O)c(C)n1-c1ccc(O)cc1,9,i,-17,-13,9
COc1ccc(Cl)cc1NC(=O)CN1C(=O)C(=O)N(C2CCCC2)C1=O,-1,i,nt,0,nt
CCOC(=O)C1CCCN(c2ncnc3c2cnn3-c2ccc(Cl)cc2)C1 (stereo not drawn),101*,i,-3,-7,-5
Cc1ccc(O)c(Nc2ncnc3ccc([N+](=O)[O-])cc23)c1,-4,i,-4,-7,0
CCOC(=O)N1CCN(C(=O)C[C@@H]2C[C@@]3(C(=O)OC)CCCCC=C3N(Cc3ccccc3)C2=O)CC1,nt,i,nt,nt,nt
CC1Cc2ccccc2N1C(=S)Nc1ccc(S(N)(=O)=O)cc1 (stereo not drawn),-1,+,-4,2,2

# Assay outcomes deposited in PubChem by several laboratories.
